High-throughput results (PubChem)
TDP1 cell noCPT: qHTS for Inhibitors of human tyrosyl-DNA phosphodiesterase 1 (TDP1): qHTS in cells in absence of CPT | Potency, µM (series often up to 46.2 µM), for the others: top-dose activity change, negative = growth inhibition, usual class: inhibitors | DT40 Tdp1-/- hTDP1 cells, no CPT, ATP luminescence, 48 h | 420,000 tested, 15% active; note: potency is the fitted concentration of half-maximal effect; nearly all actives have a fitted effect of over 55% in size
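Stably hTDP1-transfected Tdp1-null chicken DT40 cells were treated with library compounds minus camptothecin and grown for at least 48 hr at 37 °C, after which cellular ATP was quantified by luminescence.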
ELG1 repair inh: blocks ELG1-dependent DNA repair in HEK293T cells. HEK293T ELG1-luciferase reporter, luminescence, 16 h; DNA damage induced by 5-fluorouridine. Potency, µM (series often up to 46.1 µM), for inactives: top-dose activity change, negative = inhibition, usual class: inhibitors. 330,000 tested, 2.3% active. AID 504467; note: potency is the fitted concentration of half-maximal effect; nearly all actives have a fitted effect of over 55% in size
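Reporter activity after DNA damage by 5-fluorouridine is monitored. Compound-treated cells incubate 16 hr at 37 °C, then ONE-Glo is added for 30 min before luminescence reading.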
DT40 TDP1 CPT: DT40-hTDP1 cell growth loss with CPT; Potency, µM (series often up to 46.2 µM), inactives show top-dose activity change, negative = growth inhibition, most hits filed as inhibitors; chicken DT40 Tdp1-/-;hTDP1 cells + 20 nM CPT, ATP luminescence, 48 h; AID 686979; 420,000 tested, 12% active; note: potency is the fitted concentration of half-maximal effect; nearly all actives have a fitted effect of over 55% in size
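Chicken DT40 Tdp1-/- cells stably complemented with human TDP1 were seeded at 400 cells/well in medium containing 20 nM camptothecin, exposed to pin-transferred compounds, and grown at 37 °C for at least 48 hr. Viability was read as ATP luminescence.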
HT1080 IDH1KD tx: toxicity to HT-1080 IDH1 knockdown cells (counter line); AID 686971; Potency, µM (doses to about 46.1 µM), for inactives: at the highest dose activity, negative = toxicity, usual class: cytotoxic; HT-1080 IDH1 knockdown viability, ATP luminescence, 48 h; 360,000 tested, 2% active;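 note: potency is the fitted concentration of half-maximal effect; 0% = DMSO wells and -100% = cell-free medium wells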
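HT-1080-IDH1KD cells (IDH1 knocked down), 750/well in RPMI with 5% FBS, treated with compound 48 h at 37 degrees C. Viability by CellTiter-Glo luminescence, normalised to DMSO and no-cell wells; concentration-response curves classed.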
IL1B secr inh: inhibitors of inflammasome signaling (IL-1 beta secretion); THP-1 LPS/ATP IL-1B secretion, AlphaLISA, 16 h; hits give low values; activity change, % at 57.5 µM; 360,000 tested, 4.7% active; in the data active = activity change below about -50%; inconclusive = mostly about -30% to -49%
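Secreted IL-1B measured by AlphaLISA bead assay after 16 h compound exposure of THP-1 cells; compounds (final up to 57.5 uM) added 1 h before LPS (250 ng/mL) and ATP (1.25 mM) stimulation; lower signal means less secretion.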
HT1080NT lethal: kills 2HG-producing HT-1080-NT fibrosarcoma cells | HT-1080-NT fibrosarcoma viability, CellTiter-Glo ATP luminescence, 48 h | AID 686970 | 360,000 tested, 1.6% active | Potency, µM (titrated, usually from 46.1 µM), for the others: top-dose activity, negative = less viability, usual class: cytotoxic;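 note: NT is the 2HG producing partner of a matched IDH1 knockdown line; potency is the fitted concentration of half-maximal effect; 0% = DMSO-treated cells and -100% = media-only wells without cells; nearly all actives have a fitted effect of over 55% in size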
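HT-1080-NT fibrosarcoma cells (2HG-overproducing), 750 cells/well in RPMI with 5% FBS, dosed after 2 h and incubated 48 h at 37C. CellTiter-Glo luminescence normalized to DMSO and no-cell wells; concentration-response curves fitted and classed.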
* hit, by the source's call; ? = inconclusive; · = not tested or not shown; ! = not active in a repeat; [ ] = another dose, or the depositor's remark. This is a sample that favours compounds with a hit; in the whole collection about 19% have one here. Unless noted, calls come from the whole dose curve; as a rule, active = well fitted curve in the direction sought with a large enough effect; inconclusive = small, poorly fitted or top-dose-only effect, or another doubt; inactive = no such curve, though single readings can be large; an effect the other way counts as inactive or inconclusive. Unless noted, % is set by controls: 0 for no effect and ±100 for the full control effect.

SMILES	TDP1 cell noCPT	ELG1 repair inh	DT40 TDP1 CPT	HT1080 IDH1KD tx	IL1B secr inh	HT1080NT lethal
O=C1NCN(c2ccccc2)C12CCN(C(c1cccs1)c1nnnn1-c1ccc3c(c1)OCCO3)CC2 (centres undefined)	16µM*	·	18µM*	?	-3	?
CCC1(CC)C(=O)NC(=O)N(CCc2ccccn2)C1=O	1%	·	-4%	?	-19	28%
CCOC(=O)COc1ccc(/C=C2\C(=O)NC(=S)N(c3ccc(OC)cc3)C2=O)cc1OC	17%	5%	6%	-3%	10	1%
O=C(NCCN1CCCCC1)c1ccc(Cl)nc1Cl	1%	6%	-5%	0%	-12	2%
CCOC(=O)C1(CCc2ccccc2)CCN(Cc2ccc3c(c2)OCCO3)CC1	26µM*	5%	?	16µM*	8	23µM*
CCc1ccc(-c2nc(CSCC(=O)N3CCN(c4ccc(F)cc4)CC3)c(C)o2)cc1	?	·	21µM*	·	·	·
O=C1CN(O)C(c2ccccc2Cl)=c2cc(Br)ccc2=N1	?	-2%	?	-6%	22	-3%
N#Cc1ccc(C(=O)N2CCN(c3nc4ccc(F)cc4s3)CC2)cc1	2.3µM*	·	2.3µM*	·	·	·
Cc1ccc(N2C(=O)CC(=O)NC2=O)cc1Cl	-11%	-3%	-17%	-4%	44	1%
C=CCNc1nnc(Sc2ncccc2[N+](=O)[O-])s1	7.3µM*	?	5.2µM*	-19%	-14	-31%
Cc1c(C(=O)N2CCC3(CC2)OCCO3)sc2ncnc(N3CCc4ccccc4C3)c12	23µM*	21µM*	16µM*	?	-14	-19%
CN1C(=S)CN=C(c2ccccc2)c2cc(Cl)ccc21	15µM*	·	?	·	·	·
COc1ccc(OC)c(CNCCc2ccc(OC)c(OC)c2)c1	-16%	-8%	13%	-6%	-12	7%
Cc1cccc(Cn2cccc(C(=O)Nc3cc(C)on3)c2=O)c1	-23%	·	-23%	·	·	·
O=C(COc1ccc2ccc(=O)oc2c1)N1C[C@H]2C[C@@H](C1)c1cccc(=O)n1C2	2%	-19%	-1%	11%	-8	2%
O=c1c(C=Nc2cccnc2Cl)c(O)n(CCCCl)c(=O)n1C1CCCCC1	?	-7%	-6%	0%	35	2%
COc1cccc(CN(C)C[C@@H]2OCc3ccccc3-c3c(n(C)c4ccccc34)C(=O)N([C@@H](C)CO)C[C@H]2C)c1	?	·	-22%	?	-27	?
CCCCn1c(=O)c(C(=O)Nc2ccc(C)cn2)c(O)c2ccccc21	9.2µM*	14%	13µM*	8%	14	3%
CCN(CC(=O)Nc1ccccc1C(F)(F)F)C(=O)CCSc1ccc(F)cc1	?	-13%	-24%	0%	-14	-5%
CCOC(=O)CNC(=O)N1Cc2cc(-c3ccccc3)ccc2-n2nncc2C1	-1%	·	-10%	6%	9	16%
Cc1cc(=O)oc2cc(OCC(=O)N3CCN(C(C)c4ccccc4)CC3)c(Cl)cc12 (centres undefined)	?	21µM*	?	-12%	?	-14%
CC(C)n1nc(-c2cc3cc(O)ccc3[nH]2)c2c(N)ncnc21	0.17µM*	·	0.094µM*	·	·	·
Clc1ccccc1CNCCc1c[nH]c2ccccc12	?	·	-24%	4%	-7	5%
COc1ccc(Cl)cc1C(=O)C1CCCN(CCO)C1 (centres undefined)	-10%	7%	-11%	1%	17	-9%
N#Cc1cc(NC(=O)c2ccc(Cl)cc2)ccc1Sc1ccccc1	16µM*	·	21µM*	21µM*	-61*	?
SMILES	TDP1 cell noCPT	ELG1 repair inh	DT40 TDP1 CPT	HT1080 IDH1KD tx	IL1B secr inh	HT1080NT lethal
Cc1cc(C)c(OCC(=O)Nc2cccc(NC(=O)c3ccco3)c2)c(Br)c1	13µM*	?	23µM*	?	-55*	?
CN1CC[C@]23c4c5ccc(O)c4O[C@H]2[C@@H](O)C=C[C@H]3[C@H]1C5	-25%[92.5 µM]	·	-10%[92.5 µM]	·	·	·
Cc1ccc(OCC(=O)N2CCN(Cc3ccc4c(c3)OCO4)CC2)cc1C	-27%	-10%	-6%	-12%	-8	-6%
CC1C=CCCC12C(=O)NC(=O)NC2=O (centres undefined)	-19%	·	-26%	10%	7	8%
CC1Cc2cc(S(=O)(=O)N(Cc3ccccc3)C(C)C)ccc2N1C(=O)C1CCC1 (centres undefined)	21µM*	·	?	·	·	·
COc1cc(OC)c(NS(=O)(=O)c2cc(-c3cnc(C4CC4)o3)ccc2C)cc1Cl	6.5µM*	·	13µM*	·	·	·
NCCCCN=C(N)N	6.7µM*!	·	8.4µM*!	·	·	·
COc1cc(/C=C/c2ccc3ccccc3[n+]2C)cc(OC)c1OC	13µM*	·	?	·	·	·
O=P(Oc1ccccc1)(Oc1ccccc1)C(Nc1ccccc1)c1ccccc1 (centres undefined)	16µM*	21µM*	?	-10%	0	-27%
CC(Cc1ccccc1)N1Cc2ccccc2C1 (centres undefined)	-22%	57%	4%	-4%	-4	10%
CC(C)(C)OC(=O)COc1cc(OCC(=O)OC(C)(C)C)c2c(=O)cc(-c3ccccc3)oc2c1	18µM*	?	?	?	-67*	?
C[C@@H]1CN([C@H](C)CO)C(=O)c2c(c3ccccc3n2C)-c2ccccc2CO[C@H]1CN(C)Cc1ccc(-c2ccccc2)cc1	21µM*	·	18µM*	16µM*	?	21µM*
COC(=O)[C@@H]1N=C(c2ccc(OC)cc2)O[C@]12C(=O)N(C)c1ccc(Cl)cc12	?	·	?	2%	2	-20%
COc1ccc(-n2c(O)c(/C=C3\C=Nc4ccc(Br)cc43)c(=O)[nH]c2=O)cc1	?	?	?	-2%	18	-1%
CC(=O)OC1C=CC2[C@H]3Cc4ccc(O)c5c4[C@@]2(CCN3C)C1O5 (some centres undefined)	-4%	13%	8%	9%	32	18%
COC(=O)c1cn(CC(=O)NC2CCCCC2)c2ccccc12	1%	9%	-2%	3%	9	?
CCN(CC)C(=O)c1ccc(NC(=S)NC(=O)CCc2ccccc2)cc1	?	4%	?	-22%	?	-5%
